Test results reported in PubChem BioAssay (NCATS).
Several values for one entry are separate records, joined by “and”; a condition that tells them apart may be missing. Equal values may be shown once. Inconclusive results are not listed. A number with no mark means an inactive call. Activity calls are given as the source filed them. Unless noted, the call rests on the fitted dose curve; in most records, active means well fitted curve in the direction sought with a large enough effect; inconclusive means small, poorly fitted or top-dose-only effect, or another doubt; inactive means no such curve, though single readings can be large; an effect the other way counts as inactive or inconclusive.

Test: qHTS assay for small molecule agonists of the antioxidant response element (ARE) signaling pathway measured by Nrf2-dependant transcriptional activity - cell viability counter screen (AID 720653; active means well fitted curve in the direction sought with a large enough effect in the repeat runs; an effect the other way counts as inactive or inconclusive)
Conditions: ARE-bla HepG2 viability, CellTiter-Glo ATP luminescence, 16 h; max response: stronger effect = lower value
Method in brief: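 ARE-bla HepG2 cells (2,000/well) rested 5 hrs at 37C/5% CO2, then exposed to compounds in DMSO for 16 hrs. Viability was read in the same wells as intracellular ATP by luminescence, 30 min at room temperature after reagent addition.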
Potency means the concentration at half of the fitted maximal effect.

| SMILES | Potency |
| --- | --- |
| CCC[CH2][Sn]([CH2]CCC)([CH2]CCC)[O]C(=O)c1ccccc1 | 3980 nM (active) |
| CC/C(=C(\c1ccc(O)cc1)c1ccc(OCCN(C)C)cc1)c1ccccc1 | 25100 nM (active) |
| CC[C@H](C)[C@H]1O[C@]2(C=C[C@@H]1C)C[C@@H]1C[C@@H](C/C=C(\C)[C@@H](O[C@H]3C[C@H](OC)[C@@H](O[C@H]4C[C@H](OC)[C@@H](NC)[C@H](C)O4)[C@H](C)O3)[C@@H](C)/C=C/C=C3\CO[C@@H]4[C@H](O)C(C)=C[C@@H](C(=O)O1)[C@]34O)O2 | 25100 nM (active) |
| [Cl][Sn]([c]1ccccc1)([c]1ccccc1)[c]1ccccc1 | 891 nM (active) |

Test: qHTS Assay for Identifying Gametocytocidal Compounds (AID 743244);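 on max response: on the % scale 0 is the no-effect control and ±100 the full control effect; actives lower the fluorescent signal which means gametocytes are killed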
Conditions: P. falciparum 3D7 stage III-V gametocytes, alamarBlue, 72 h; max response: stronger effect = lower value
Method in brief: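 Using 20,000 stage III–V 3D7 gametocytes per well, compounds were incubated 72 h under 37 °C/5% CO2. Viability was then assessed by 24 h alamarBlue reduction, measured fluorometrically at 525/598 nm.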

| SMILES | Potency | max response [%] |
| --- | --- | --- |
| C[C@H]1[C@@H](OC(=O)CCC(=O)O)O[C@@H]2OC3(C)CC[C@H]4[C@H](C)CC[C@@H]1[C@@]24OO3 | 66.2 nM (active) | – |
| COC(=O)C[C@](O)(CCCC(C)(C)O)C(=O)O[C@@H]1C(OC)=CC23CCCN2CCc2cc4c(cc2[C@H]13)OCO4 (stereo not given in full) | 83.3 nM (active) | – |
| CCC(C(=O)O)C1OC(C(C)C(O)C(C)C(=O)C(CC)C2OC3(C=CC(O)C4(CCC(C)(C5CCC(O)(CC)C(C)O5)O4)O3)C(C)CC2C)C(C)CC1C (stereo not given) | 60.5 nM (active) | – |
| COC12CC[C@@]3(C[C@@H]1C(C)(O)C(C)(C)C)[C@H]1Cc4ccc(O)c5c4[C@@]3(CCN1CC1CC1)[C@H]2O5 (stereo not given in full) | 31600 nM (active) | – |
| O=C(O)CN(CCN(CC(=O)O)CC(=O)O)CC(=O)O | – | 12.5 |
| C=Cc1c(C)c2cc3nc(cc4[nH]c(cc5nc(cc1[nH]2)C(C)=C5CCC(=O)OC)c(CCC(=O)O)c4C)[C@@]1(C)C3=CC=C(C(=O)OC)[C@H]1C(=O)OC | 894 nM (active) | – |
| COC(C(=O)C(O)C(C)O)C1Cc2cc3cc(OC4CC(OC5CC(O)C(O)C(C)O5)C(O)C(C)O4)c(C)c(O)c3c(O)c2C(=O)C1OC1CC(OC2CC(OC3CC(C)(O)C(O)C(C)O3)C(O)C(C)O2)C(O)C(C)O1 (stereo not given) | 1120 nM (active) | – |
| C[C@@H]1[C@H](O)[C@@H](C)/C=C/C=C/CC/C=C/C=C/C=C/C=C/[C@H](O[C@H]2O[C@@H](C)[C@H](O)[C@@H](N)[C@H]2O)CC2O[C@](O)(C[C@@H](O)[C@H](O)CC[C@@H](O)C[C@@H](O)C[C@@H](O)CC(=O)O[C@H]1C)C[C@H](O)[C@H]2C(=O)O | – | -9.77 |
| CN(C)C(=O)CCSC(SCCC(=O)O)c1cccc(/C=C/c2ccc3ccc(Cl)cc3n2)c1 (stereo not given) | – | 41.4 |
| CC[C@@H](C(=O)[C@@H](C)[C@@H](O)[C@H](C)[C@@H]1O[C@@H]([C@@H](CC)C(=O)O)CC[C@@H]1C)[C@H]1O[C@]2(C=C[C@@H](O)[C@]3(CC[C@@](C)([C@H]4CC[C@](O)(CC)[C@H](C)O4)O3)O2)[C@H](C)C[C@@H]1C | 235 nM (active) | – |
| CC[C@@]1([C@@H]2O[C@@H]([C@H]3O[C@@](O)(CO)[C@H](C)C[C@@H]3C)C[C@@H]2C)CC[C@H]([C@]2(C)CC[C@]3(C[C@H](O)[C@@H](C)[C@@H]([C@@H](C)[C@@H](OC)[C@H](C)C(=O)O)O3)O2)O1 (stereo in doubt) | 891 nM (active) and 166 nM (active) | – |
